Laboratory results: the supplement of paper PMC11732987, “Enantioselective OTUD7B fragment discovery through chemoproteomics screening and high-throughput optimisation” (Communications Chemistry, 2025)

Key:
Test in all cases: log2 ratio of Biotin-Ahx-Ub-VS probe labelling (fragment/DMSO); higher = less target engagement (more negative = stronger competition), active = hit call of the paper (q ≤ 0.05, log2 ratio ≤ -1)
Conditions in all cases: compound concentration: 200 uM; treatment time: 3 h
ALG13 = target: T1, ALG13 (UniProt Q9NP73)
T1 sequence (whole entry): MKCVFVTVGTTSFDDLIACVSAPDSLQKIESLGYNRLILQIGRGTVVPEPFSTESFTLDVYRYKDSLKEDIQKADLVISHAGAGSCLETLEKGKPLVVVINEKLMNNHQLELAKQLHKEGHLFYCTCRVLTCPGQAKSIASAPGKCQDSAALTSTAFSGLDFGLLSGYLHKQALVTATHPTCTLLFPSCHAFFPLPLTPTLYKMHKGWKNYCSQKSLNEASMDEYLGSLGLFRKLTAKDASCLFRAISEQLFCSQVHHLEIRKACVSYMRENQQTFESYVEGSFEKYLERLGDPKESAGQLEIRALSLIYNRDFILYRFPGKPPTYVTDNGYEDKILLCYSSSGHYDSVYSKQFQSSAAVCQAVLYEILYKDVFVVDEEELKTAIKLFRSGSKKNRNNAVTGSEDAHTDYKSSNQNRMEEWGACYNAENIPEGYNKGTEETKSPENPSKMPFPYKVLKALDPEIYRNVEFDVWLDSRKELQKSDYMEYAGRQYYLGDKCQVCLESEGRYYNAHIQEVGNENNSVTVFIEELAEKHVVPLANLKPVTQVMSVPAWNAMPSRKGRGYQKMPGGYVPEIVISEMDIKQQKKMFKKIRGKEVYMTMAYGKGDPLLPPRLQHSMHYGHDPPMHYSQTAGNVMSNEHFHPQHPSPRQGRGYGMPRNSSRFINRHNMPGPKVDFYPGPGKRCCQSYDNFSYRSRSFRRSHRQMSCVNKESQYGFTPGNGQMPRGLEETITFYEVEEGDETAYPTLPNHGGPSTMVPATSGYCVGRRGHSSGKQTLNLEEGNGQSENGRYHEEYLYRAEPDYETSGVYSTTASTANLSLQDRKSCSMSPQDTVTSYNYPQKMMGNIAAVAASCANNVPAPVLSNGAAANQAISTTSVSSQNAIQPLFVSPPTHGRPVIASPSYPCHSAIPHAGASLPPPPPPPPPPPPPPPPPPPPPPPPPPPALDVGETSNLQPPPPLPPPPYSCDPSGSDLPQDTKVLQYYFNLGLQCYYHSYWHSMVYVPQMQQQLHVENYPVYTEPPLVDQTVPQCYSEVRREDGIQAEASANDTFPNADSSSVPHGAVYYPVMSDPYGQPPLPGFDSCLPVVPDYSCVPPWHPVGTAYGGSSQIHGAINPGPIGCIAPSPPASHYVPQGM
Outline: (§1)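 The table lists average log2 ratios of fragment over vehicle, from an unpaired t-test on global-median-normalised Spectronaut label-free quantities. Proteins with ≥2 unique peptides were used. Samples were HEK293T lysate (495 µg) treated in triplicate with fragment at 200 µM or vehicle for 3 h, then with Biotin-Ahx-Ub-VS (0.5 µM final) for 1 h, with labelled DUBs NeutrAvidin-enriched and run by diaPASEF LC-MS/MS.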

ATXN3 = ATXN3 (UniProt P54252)
Outline: as §1

BAP1 = target: T2, BAP1 (UniProt Q92560)
T2 sequence (whole entry): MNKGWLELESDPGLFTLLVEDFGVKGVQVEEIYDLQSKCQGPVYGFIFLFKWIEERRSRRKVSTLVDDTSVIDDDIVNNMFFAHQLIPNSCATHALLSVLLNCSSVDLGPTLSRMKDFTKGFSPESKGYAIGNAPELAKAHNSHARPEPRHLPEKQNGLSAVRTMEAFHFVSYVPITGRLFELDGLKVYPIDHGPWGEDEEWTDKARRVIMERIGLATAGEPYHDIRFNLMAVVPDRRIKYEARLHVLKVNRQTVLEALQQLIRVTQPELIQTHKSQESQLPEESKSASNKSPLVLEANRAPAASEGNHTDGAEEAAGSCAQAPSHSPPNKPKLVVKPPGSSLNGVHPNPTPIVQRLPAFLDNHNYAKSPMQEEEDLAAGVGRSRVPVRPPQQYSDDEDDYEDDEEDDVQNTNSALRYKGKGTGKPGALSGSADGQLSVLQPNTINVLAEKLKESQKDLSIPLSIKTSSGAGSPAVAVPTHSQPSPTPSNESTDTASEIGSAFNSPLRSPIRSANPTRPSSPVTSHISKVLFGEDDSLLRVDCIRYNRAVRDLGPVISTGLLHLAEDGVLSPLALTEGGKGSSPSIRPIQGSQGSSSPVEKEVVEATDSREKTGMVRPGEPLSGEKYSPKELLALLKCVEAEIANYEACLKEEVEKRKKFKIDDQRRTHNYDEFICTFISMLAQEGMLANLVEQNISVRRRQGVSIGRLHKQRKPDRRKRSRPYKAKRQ
Outline: as §1

EIF3F = EIF3F (UniProt O00303)
Outline: as §1

EIF3H = EIF3H (UniProt O15372)
Outline: as §1

FAM105A = target: T3, FAM105A (UniProt Q9NUU6)
T3 sequence (whole entry): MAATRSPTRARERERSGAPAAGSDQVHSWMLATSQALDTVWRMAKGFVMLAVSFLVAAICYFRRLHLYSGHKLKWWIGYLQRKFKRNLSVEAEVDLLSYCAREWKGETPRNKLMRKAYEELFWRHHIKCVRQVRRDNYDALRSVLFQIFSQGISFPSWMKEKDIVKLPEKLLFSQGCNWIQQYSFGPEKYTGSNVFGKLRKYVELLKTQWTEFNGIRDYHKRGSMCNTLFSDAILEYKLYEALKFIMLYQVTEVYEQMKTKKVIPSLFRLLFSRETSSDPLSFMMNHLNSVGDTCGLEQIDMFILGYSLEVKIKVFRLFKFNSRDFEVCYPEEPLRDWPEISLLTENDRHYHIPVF
Outline: as §1

OTUB1 = OTUB1 (UniProt Q96FW1)
Outline: as §1

OTUD4 = target: T4, OTUD4 (UniProt Q01804)
T4 sequence (whole entry): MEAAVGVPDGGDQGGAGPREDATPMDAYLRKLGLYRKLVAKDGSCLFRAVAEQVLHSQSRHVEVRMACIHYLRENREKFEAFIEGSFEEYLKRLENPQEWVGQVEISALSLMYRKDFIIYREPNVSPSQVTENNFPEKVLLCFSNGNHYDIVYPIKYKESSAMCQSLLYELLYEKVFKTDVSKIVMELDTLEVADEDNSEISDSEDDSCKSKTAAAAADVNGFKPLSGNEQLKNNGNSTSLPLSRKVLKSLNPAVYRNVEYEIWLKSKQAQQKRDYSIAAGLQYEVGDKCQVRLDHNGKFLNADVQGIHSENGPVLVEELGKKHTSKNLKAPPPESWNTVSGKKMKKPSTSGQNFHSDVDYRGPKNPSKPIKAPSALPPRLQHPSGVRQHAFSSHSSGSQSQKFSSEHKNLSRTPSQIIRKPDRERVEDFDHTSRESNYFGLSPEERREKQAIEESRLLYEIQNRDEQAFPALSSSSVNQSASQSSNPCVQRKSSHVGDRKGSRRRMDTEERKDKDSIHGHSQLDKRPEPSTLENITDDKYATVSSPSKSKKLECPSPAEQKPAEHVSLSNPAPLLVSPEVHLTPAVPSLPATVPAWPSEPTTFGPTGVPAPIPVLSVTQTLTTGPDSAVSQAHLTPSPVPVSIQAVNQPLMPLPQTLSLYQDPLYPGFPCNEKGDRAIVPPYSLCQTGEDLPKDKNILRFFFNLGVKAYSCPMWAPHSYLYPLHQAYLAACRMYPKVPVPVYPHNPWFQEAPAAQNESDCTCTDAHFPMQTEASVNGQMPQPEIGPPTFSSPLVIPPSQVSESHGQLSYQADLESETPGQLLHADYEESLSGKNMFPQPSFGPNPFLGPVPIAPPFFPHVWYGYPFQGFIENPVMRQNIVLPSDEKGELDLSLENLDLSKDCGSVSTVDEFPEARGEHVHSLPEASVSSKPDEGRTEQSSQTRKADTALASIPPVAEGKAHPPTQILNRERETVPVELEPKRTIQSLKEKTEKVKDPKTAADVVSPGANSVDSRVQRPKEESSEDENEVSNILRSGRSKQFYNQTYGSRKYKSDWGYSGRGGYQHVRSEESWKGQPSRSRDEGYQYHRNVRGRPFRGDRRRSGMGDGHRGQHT
Outline: as §1

OTUD5 = target: T5, OTUD5 (UniProt Q96G74)
T5 sequence (whole entry): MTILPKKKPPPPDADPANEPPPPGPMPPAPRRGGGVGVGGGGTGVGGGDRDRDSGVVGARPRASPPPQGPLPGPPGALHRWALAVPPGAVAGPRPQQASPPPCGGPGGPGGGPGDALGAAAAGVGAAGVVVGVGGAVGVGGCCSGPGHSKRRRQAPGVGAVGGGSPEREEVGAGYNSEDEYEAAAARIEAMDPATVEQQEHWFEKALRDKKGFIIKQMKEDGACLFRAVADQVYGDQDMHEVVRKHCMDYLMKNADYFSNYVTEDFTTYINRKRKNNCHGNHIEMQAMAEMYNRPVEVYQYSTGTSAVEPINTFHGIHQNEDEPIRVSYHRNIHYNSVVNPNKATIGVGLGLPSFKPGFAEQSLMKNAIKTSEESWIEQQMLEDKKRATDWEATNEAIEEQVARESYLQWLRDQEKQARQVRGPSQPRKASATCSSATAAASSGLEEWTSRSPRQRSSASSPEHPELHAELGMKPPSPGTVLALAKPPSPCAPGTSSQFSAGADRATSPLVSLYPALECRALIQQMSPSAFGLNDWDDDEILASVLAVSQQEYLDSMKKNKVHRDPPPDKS
Outline: as §1

Measured: log2 ratio of Biotin-Ahx-Ub-VS probe labelling

Sequence of EIF3H (O15372 whole entry): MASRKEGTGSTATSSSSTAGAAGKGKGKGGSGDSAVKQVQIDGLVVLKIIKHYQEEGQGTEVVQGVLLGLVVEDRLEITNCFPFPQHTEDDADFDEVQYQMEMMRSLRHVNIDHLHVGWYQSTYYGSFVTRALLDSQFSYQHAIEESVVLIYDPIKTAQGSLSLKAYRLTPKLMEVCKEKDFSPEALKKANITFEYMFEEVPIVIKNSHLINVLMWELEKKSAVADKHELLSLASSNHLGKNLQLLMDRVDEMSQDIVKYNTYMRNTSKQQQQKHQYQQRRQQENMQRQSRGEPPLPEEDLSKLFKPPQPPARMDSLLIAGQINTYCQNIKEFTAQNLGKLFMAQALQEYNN
Sequence of OTUB1 (Q96FW1 whole entry): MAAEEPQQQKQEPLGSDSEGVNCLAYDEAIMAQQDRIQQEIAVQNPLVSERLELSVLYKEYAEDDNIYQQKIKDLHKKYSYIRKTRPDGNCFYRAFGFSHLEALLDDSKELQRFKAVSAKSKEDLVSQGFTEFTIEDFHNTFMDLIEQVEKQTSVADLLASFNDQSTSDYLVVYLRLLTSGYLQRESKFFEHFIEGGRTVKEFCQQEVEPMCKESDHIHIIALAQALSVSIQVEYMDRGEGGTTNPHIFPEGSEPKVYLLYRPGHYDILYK
Sequence of ATXN3 (P54252 whole entry): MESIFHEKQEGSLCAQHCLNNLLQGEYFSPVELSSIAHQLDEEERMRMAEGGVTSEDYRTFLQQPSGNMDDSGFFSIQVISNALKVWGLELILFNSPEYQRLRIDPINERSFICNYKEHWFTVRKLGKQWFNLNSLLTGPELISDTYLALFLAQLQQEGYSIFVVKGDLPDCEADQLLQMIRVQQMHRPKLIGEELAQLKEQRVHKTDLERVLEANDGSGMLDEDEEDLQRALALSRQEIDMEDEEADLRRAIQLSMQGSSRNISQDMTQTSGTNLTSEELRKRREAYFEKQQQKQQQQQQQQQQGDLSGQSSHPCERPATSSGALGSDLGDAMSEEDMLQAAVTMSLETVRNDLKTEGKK
Sequence of EIF3F (O00303 whole entry): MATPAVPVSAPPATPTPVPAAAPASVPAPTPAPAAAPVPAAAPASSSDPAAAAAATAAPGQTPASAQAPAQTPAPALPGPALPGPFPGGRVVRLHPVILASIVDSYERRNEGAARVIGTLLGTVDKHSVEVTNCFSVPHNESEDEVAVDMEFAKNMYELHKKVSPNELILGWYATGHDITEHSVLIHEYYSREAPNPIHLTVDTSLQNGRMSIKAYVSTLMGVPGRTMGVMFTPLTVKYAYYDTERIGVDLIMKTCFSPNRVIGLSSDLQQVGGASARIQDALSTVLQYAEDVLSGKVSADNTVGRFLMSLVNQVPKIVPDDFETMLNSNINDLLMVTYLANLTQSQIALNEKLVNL

COc1ccccc1C(C)NC(=O)CCl (stereo unspecified)
active: BAP1 -2.35
inactive: ALG13 -0.0378 | ATXN3 -0.0967 | EIF3F -0.185 | EIF3H -0.0831 | FAM105A -0.0799 | OTUB1 -0.298 | OTUD4 -0.393 | OTUD5 -0.514

O=C(CCl)NC1(c2ccc3c(c2)OCCO3)CCCC1
inactive: ALG13 -0.035 | ATXN3 -0.252 | EIF3F -0.19 | EIF3H -0.051 | FAM105A 0.0394 | OTUB1 -0.359 | OTUD5 -0.293
active: BAP1 -1.89 | OTUD4 -1.1

O=C(CCl)N1CCN(C(=O)Nc2ccccc2)CC1
inactive: ALG13 0.164 | ATXN3 -0.281 | BAP1 -0.529 | EIF3F 0.181 | EIF3H 0.232 | FAM105A 0.233 | OTUB1 0.155 | OTUD4 0.0219 | OTUD5 -0.224

CCc1c[nH]c(CNC(=O)CCl)n1.Cl
inactive: ALG13 0.0285 | ATXN3 -0.421 | BAP1 -0.464 | EIF3F -1.13 | EIF3H 0.281 | FAM105A 0.0309 | OTUB1 -0.461 | OTUD4 -0.214 | OTUD5 -0.482
